Assays:
Conditions in all cases: Compound Concentration (nM):1000
PIK3CB = test system: PIK3CB
PIK3CD = test system: PIK3CD
PIK3CG = test system: PIK3CG
PIK4CB = test system: T1, PIK4CB
T1 construct: gene PI4KB

PIKFYVE = test system: PIKFYVE
PIM1 = test system: PIM1
PIM2 = test system: PIM2
PIM3 = test system: PIM3
PIP5K1A = test system: PIP5K1A
PIP5K1C = test system: PIP5K1C
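Further: KINOMEscan scanMAX binding as percent activity remaining versus control; lower means stronger binding.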

| Structure (SMILES) | Percent Control (PIK3CB) [%] | Percent Control (PIK3CD) [%] | Percent Control (PIK3CG) [%] | Percent Control (PIK4CB) [%] | Percent Control (PIKFYVE) [%] | Percent Control (PIM1) [%] | Percent Control (PIM2) [%] | Percent Control (PIM3) [%] | Percent Control (PIP5K1A) [%] | Percent Control (PIP5K1C) [%] |
| --- | --- | --- | --- | --- | --- | --- | --- | --- | --- | --- |
| CC1=C(C(=O)Nc2ccc3[nH]ncc3c2)C(c2ccc3ccccc3c2)CC(=O)N1 (stereo not shown) [GSK270822A] | 70 | 100 | 97 | 73 | 83 | 91 | 100 | 92 | 95 | 99 |
| Cl.c1ccc(Cc2nc3ccc(Nc4ncnc5ccccc45)cc3[nH]2)cc1 [GR269666A] | 100 | 98 | 100 | 100 | 100 | 100 | 100 | 100 | 100 | 86 |
| COc1cc2ncn(-c3cc(O[C@H](C)c4ccccc4Cl)c(C(N)=O)s3)c2cc1OC [GSK237701A] | 31 | 28 | 12 | 67 | 74 | 88 | 100 | 66 | 0 | 9.9 |
| CC1=C(C(=O)Nc2ccc3[nH]ncc3c2)C(c2ccc(Cl)c(Cl)c2)CC(=O)N1 (stereo not shown) [GSK299115A] | 75 | 100 | 93 | 80 | 100 | 83 | 100 | 91 | 86 | 100 |
| COc1ccccc1-c1cc(/C=C2\C(=O)Nc3ncc(Br)cc32)cc(Br)c1O [GW442130X] | 80 | 64 | 65 | 68 | 30 | 100 | 96 | 100 | 86 | 100 |
| O=C1Nc2ccc(C(=O)c3ccco3)cc2C1=Cc1cc(Cl)c(O)c(Cl)c1 [GW406108X] | 100 | 79 | 47 | 0.8 | 88 | 32 | 61 | 9.9 | 88 | 43 |
| Cl.O=C(O[C@H]1CN[C@H](C#Cc2cc3ncnc(Nc4ccc5c(cnn5Cc5ccccc5)c4)c3s2)C1)N1CCOCC1 [GSK200398A] | 100 | 100 | 100 | 100 | 100 | 100 | 100 | 100 | 100 | 99 |
| Nc1ncnc2occ(-c3ccc(NC(=O)Nc4cc(C(F)(F)F)ccc4F)cc3)c12 [GW770249X] | 100 | 100 | 100 | 100 | 95 | 100 | 100 | 100 | 100 | 90 |
| Cl.O=C(Nc1ccc(Oc2ccc3[nH]c(NC(=O)c4ccccc4)nc3c2)cc1)Nc1cc(C(F)(F)F)ccc1F [GW709042A] | 100 | 76 | 100 | 100 | 100 | 100 | 100 | 100 | 100 | 98 |
| CCn1c(-c2nonc2N)nc2c(C#CC(C)(C)O)nc(OCCNC)cc21.Cl [GSK949675] | 91 | 82 | 73 | 100 | 20 | 100 | 56 | 100 | 79 | 0 |
| NS(=O)(=O)c1ccc(N/N=C2\C(=O)Nc3ccc(Cl)cc32)cc1 [GW280670X] | 100 | 94 | 100 | 100 | 94 | 100 | 100 | 100 | 100 | 80 |
| COc1ccc2c(-c3ccnc(Nc4cccc(OC(F)(F)F)c4)n3)cnn2n1 [GW810372X] | 100 | 69 | 85 | 72 | 69 | 100 | 100 | 100 | 77 | 66 |
| COc1cc(C=NNc2ncnc3c2cnn3-c2ccccc2)ccc1O [GW513184X] | 100 | 76 | 22 | 34 | 4.9 | 100 | 100 | 100 | 29 | 51 |
| COc1cccc(-c2c[nH]c3c(N/N=C/c4ccncc4)ncnc23)c1 [GW814408X] | 100 | 92 | 88 | 100 | 1.1 | 82 | 100 | 75 | 71 | 28 |
| COc1cc2ncnc(Nc3ccc4c(cnn4Cc4ccccc4)c3)c2cc1OC.Cl [GW282449A] | 100 | 100 | 100 | 100 | 93 | 100 | 100 | 100 | 100 | 76 |
| CCS(=O)(=O)c1ccc(OC)c(Nc2ncc(-c3cccc(OC)c3)o2)c1 [GW580509X] | 100 | 93 | 100 | 40 | 91 | 100 | 100 | 100 | 100 | 17 |
| NS(=O)(=O)c1ccc(N/N=C2\C(=O)Nc3ccc(-c4cnco4)cc32)cc1 [GW276655] | 98 | 88 | 83 | 75 | 100 | 45 | 96 | 56 | 26 | 55 |
| CN1CCN(C(=O)c2ccc(NC(=O)Nc3ccc(N(C)c4ccnc(Nc5ccc(CS(C)(=O)=O)cc5)n4)cc3)cc2)CC1.Cl [GW830263A] | 100 | 100 | 93 | 97 | 100 | 100 | 100 | 100 | 9.3 | 97 |
| CN(C)CCNC(=O)Nc1ccc(N(C)c2ccnc(Nc3ccc(CS(C)(=O)=O)cc3)n2)cc1.Cl [GW830900A] | 84 | 76 | 91 | 11 | 100 | 100 | 100 | 97 | 23 | 86 |
| C/C(Nc1ccc(S(N)(=O)=O)cc1)=C1/C(=O)Nc2ccccc21 [GW335962X] | 100 | 95 | 100 | 100 | 100 | 91 | 95 | 89 | 96 | 84 |

| Structure (SMILES) | Percent Control (PIK3CB) [%] | Percent Control (PIK3CD) [%] | Percent Control (PIK3CG) [%] | Percent Control (PIK4CB) [%] | Percent Control (PIKFYVE) [%] | Percent Control (PIM1) [%] | Percent Control (PIM2) [%] | Percent Control (PIM3) [%] | Percent Control (PIP5K1A) [%] | Percent Control (PIP5K1C) [%] |
| --- | --- | --- | --- | --- | --- | --- | --- | --- | --- | --- |
| CN(C)c1cc2c(Nc3ccc4c(cnn4Cc4ccccc4)c3)ncnc2cn1 [GW282974X] | 89 | 70 | 96 | 100 | 100 | 91 | 93 | 90 | 100 | 100 |
| CCc1ccc(Oc2nccc(-c3c(-c4ccc(F)cc4)ncn3C3CCNCC3)n2)cc1 [SB-242719] | 99 | 72 | 95 | 100 | 100 | 100 | 100 | 100 | 87 | 100 |
| CCS(=O)(=O)c1ccc(OC)c(Nc2ncc(-c3cccc(F)c3)o2)c1 [GW621970X] | 100 | 100 | 100 | 100 | 100 | 100 | 100 | 100 | 99 | 28 |
| NS(=O)(=O)c1ccc(N/N=C2\C(=O)Nc3ccc(C(=O)NCc4ccncc4)cc32)cc1 [GW300657X] | 81 | 77 | 100 | 83 | 84 | 100 | 100 | 100 | 100 | 51 |
| COc1ccc2[nH]c3c4[nH]c5ccc(OC)cc5c4c4c(c3c2c1)C(=O)NC4=O [GW296115X] | 88 | 64 | 87 | 100 | 0 | 46 | 0.5 | 2.6 | 100 | 81 |
| COc1ccc(COc2ccc(Cc3cnc(N)nc3N)cc2OC)cc1 [GW632580X] | 93 | 100 | 77 | 100 | 100 | 100 | 91 | 100 | 94 | 100 |
| NS(=O)(=O)c1ccc(Nc2ncc(-c3ccccc3)o2)cc1 [GW572399X] | 100 | 100 | 100 | 71 | 100 | 100 | 100 | 100 | 100 | 74 |
| CC(C)COC(=O)c1ccc2c(c1)/C(=C/Nc1ccc(S(N)(=O)=O)cc1)C(=O)N2 [GW416981X] | 100 | 95 | 100 | 100 | 100 | 81 | 100 | 40 | 33 | 89 |
| COc1cc(C)c(N(C)C(=O)CN(C)C)cc1Nc1nc(Nc2cccc(F)c2C(N)=O)c2cc[nH]c2n1 [GSK2219385] | 100 | 75 | 100 | 85 | 97 | 90 | 92 | 86 | 100 | 100 |
| Cl.O=S1CCN(Cc2ccc(-c3ccc4ncnc(Nc5ccc(OCc6ccccc6)c(F)c5)c4c3)o2)CC1 [GW576924A] | 96 | 100 | 100 | 100 | 86 | 100 | 100 | 100 | 100 | 67 |
| Cl.O=C(Nc1ccc(Oc2ccc3[nH]c(NC(=O)c4ccco4)nc3c2)cc1)Nc1cc(C(F)(F)F)ccc1F [GW683134A] | 100 | 90 | 100 | 100 | 100 | 100 | 100 | 100 | 100 | 98 |
| COc1cccc(-n2ncc3c(N/N=C/c4ccncc4)ncnc32)c1 [GW784752X] | 94 | 100 | 54 | 90 | 18 | 100 | 100 | 100 | 86 | 79 |
| COc1cc(/C=N/Nc2ncnc3[nH]ncc23)ccc1O [GW578748X] | 54 | 100 | 24 | 5 | 28 | 83 | 100 | 53 | 78 | 0 |
| O=C(Nc1n[nH]c2nc(-c3ccc(O)cc3)c(Br)cc12)C1CC1 [SB-725317] | 100 | 75 | 100 | 100 | 99 | 23 | 0.4 | 9.3 | 100 | 59 |
| COc1cc(N2CCN(C(C)C)CC2)ccc1Nc1nc(Nc2ccc(F)cc2C(=O)NC[C@@H](O)CO)c2cc[nH]c2n1 [GSK1392956A] | 96 | 80 | 100 | 100 | 95 | 100 | 100 | 100 | 100 | 100 |
| C[C@@H](Oc1cc(-n2cnc3ccc(OC4CCN(C)CC4)cc32)sc1C(N)=O)c1ccccc1Cl [GSK579289A] | 20 | 27 | 11 | 100 | 15 | 19 | 100 | 29 | 21 | 72 |
| COc1ccc2cc(-c3c(-c4ccncc4)nc(-c4ccc(S(C)(=O)=O)cc4C)n3C)ccc2c1 [SB-633825] | 94 | 100 | 79 | 69 | 100 | 78 | 97 | 80 | 95 | 100 |
| COC(=O)Nc1nc2ccc(Oc3ccc(NC(=O)Nc4cc(C(F)(F)F)ccc4F)cc3)cc2s1.Cl [GW693917A] | 100 | 76 | 100 | 95 | 100 | 100 | 100 | 100 | 100 | 100 |
| NS(=O)(=O)c1ccc(N/N=C2\C(=O)Nc3ccc(C(=O)NCCc4c[nH]cn4)cc32)cc1 [GW300660X] | 100 | 100 | 95 | 100 | 100 | 32 | 100 | 32 | 100 | 0.7 |
| Cc1cc(O)cc(C)c1/C=C/c1cncc(C(N)=O)c1 [GW435821X] | 100 | 81 | 100 | 100 | 100 | 100 | 100 | 100 | 100 | 67 |
